In PubChem BioAssay AID1159580 (chemical genetic matrix, 2015):
About 2,000 (36%) of roughly 5,500 compounds were called active. Roughly 18% stayed inconclusive and do not appear here. Cut-off read from the data, not from the text of the source: active = normalized growth mostly below about 0.91 (no sharp cut-off); inconclusive = no clear call, values can overlap the other calls; inactive = mostly above about 0.92. Some of the results follow.

Assay: chemical genetic growth profiling, strain panel (AID 1159580);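 note: tested at 20 µM; growth read once vehicle control cultures reached saturation at 30 °C; 1 = growth at the plate median or of vehicle wells; lower values mean less growth of the strain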
Settings: S. cerevisiae deletion strains, growth OD
[1] = locus YHR030C, strain SLT2, stronger effect = lower value
[2] = locus YHR079C, strain IRE1, stronger effect = lower value
[3] = locus YJL095W, strain BCK1, stronger effect = lower value
[4] = locus YJR066W, strain TOR1, stronger effect = lower value
[5] = locus YLR113W, strain HOG1, stronger effect = lower value
[6] = locus YNL183C, strain NPR1, stronger effect = lower value
[7] = locus YOR231W, strain MKK1, stronger effect = lower value
[8] = locus YPL256C, strain CLN2, stronger effect = lower value
[9] = locus YAL021C, strain ccr4, stronger effect = lower value
[10] = locus YAL026C, strain drs2, stronger effect = lower value
[11] = locus YAL030W, strain snc1, stronger effect = lower value
[12] = locus YBL061C, strain skt5, stronger effect = lower value
[13] = locus YBR009C, strain hhf1, stronger effect = lower value
[14] = locus YBR023C, strain chs3, stronger effect = lower value
[15] = locus YBR171W, strain sec66, stronger effect = lower value
[16] = locus YBR231C, strain swc5, stronger effect = lower value
[17] = locus YBR279W, strain paf1, stronger effect = lower value
[18] = locus YCL011C, strain gbp2, stronger effect = lower value
[19] = locus YCL016C, strain dcc1, stronger effect = lower value
[20] = locus YCL061C, strain MRC1, stronger effect = lower value
[21] = locus YCL069W, strain vba3, stronger effect = lower value
[22] = locus YCR088W, strain abp1, stronger effect = lower value
[23] = locus YDL005C, strain med2, stronger effect = lower value
[24] = locus YDL040C, strain nat1, stronger effect = lower value
[25] = locus YDR001C, strain nth1, stronger effect = lower value
[26] = locus YDR069C, strain doa4, stronger effect = lower value
[27] = locus YDR137W, strain rgp1, stronger effect = lower value
[28] = locus YDR159W, strain sac3, stronger effect = lower value
[29] = locus YDR297W, strain sur2, stronger effect = lower value
[30] = locus YDR334W, strain swr1, stronger effect = lower value
[31] = locus YDR335W, strain msn5, stronger effect = lower value
[32] = locus YDR392W, strain spt3, stronger effect = lower value
[33] = locus YEL003W, strain gim4, stronger effect = lower value
[34] = locus YEL037C, strain rad23, stronger effect = lower value
[35] = locus YEL061C, strain CIN8 (second series), stronger effect = lower value
[36] = locus YER015W, strain faa2, stronger effect = lower value
[37] = locus YER016W, strain bim1, stronger effect = lower value
[38] = locus YER111C, strain swi4, stronger effect = lower value
[39] = locus YER155C, strain BEM2 (second series), stronger effect = lower value
[40] = locus YFR010W, strain ubp6, stronger effect = lower value
[41] = locus YGL167C, strain pmr1, stronger effect = lower value
[42] = locus YGL173C, strain kem1, stronger effect = lower value
[43] = locus YGL227W, strain vid30, stronger effect = lower value
[44] = locus YGL240W, strain doc1, stronger effect = lower value
[45] = locus YGL253W, strain hxk2, stronger effect = lower value
[46] = locus YHR013C, strain ard1, stronger effect = lower value
[47] = locus YHR027C, strain rpn1, stronger effect = lower value
[48] = locus YHR142W, strain chs7, stronger effect = lower value
[49] = locus YJL092W, strain hpr5, stronger effect = lower value
[50] = locus YJL095W, strain BCK1 (second series), stronger effect = lower value
[51] = locus YJL115W, strain asf1, stronger effect = lower value
[52] = locus YJL129C, strain trk1, stronger effect = lower value
[53] = locus YJL154C, strain vps35, stronger effect = lower value
[54] = locus YJL164C, strain tpk1, stronger effect = lower value
[55] = locus YJL166W, strain qcr8, stronger effect = lower value
[56] = locus YKL160W, strain elf1, stronger effect = lower value
[57] = locus YKR026C, strain gcn3, stronger effect = lower value
[58] = locus YKR091W, strain srl3, stronger effect = lower value
[59] = locus YLL001W, strain dnm1, stronger effect = lower value
[60] = locus YLL026W, stronger effect = lower value
[61] = locus YLL041C, strain sdh2, stronger effect = lower value
[62] = locus YLR027C, strain aat2, stronger effect = lower value
[63] = locus YLR221C, strain rsa3, stronger effect = lower value
[64] = locus YLR258W, strain gsy2, stronger effect = lower value
[65] = locus YLR262C, strain YPT6 (second series), stronger effect = lower value
[66] = locus YLR320W, strain mms22, stronger effect = lower value
[67] = locus YLR342W, strain FKS1, stronger effect = lower value
[68] = locus YLR357W, strain rsc2, stronger effect = lower value
[69] = locus YLR370C, strain arc18, stronger effect = lower value
[70] = locus YLR384C, strain iki3, stronger effect = lower value
[71] = locus YML120C, strain ndi1, stronger effect = lower value
[72] = locus YMR058W, strain fet3, stronger effect = lower value
[73] = locus YMR125W, strain sto1, stronger effect = lower value
[74] = locus YMR129W, stronger effect = lower value
[75] = locus YMR205C, strain PFK2, stronger effect = lower value
[76] = locus YMR231W, strain pep5, stronger effect = lower value
[77] = locus YNL071W, strain lat1, stronger effect = lower value
[78] = locus YNL209W, strain ssb2, stronger effect = lower value
[79] = locus YNL248C, strain rpa49, stronger effect = lower value
[80] = locus YNL322C, strain KRE1 (second series), stronger effect = lower value
[81] = locus YNR049C, strain mso1, stronger effect = lower value
[82] = locus YOR001W, strain rrp6, stronger effect = lower value
[83] = locus YOR070C, strain gyp1, stronger effect = lower value
[84] = locus YOR080W, strain dia2, stronger effect = lower value
[85] = locus YOR083W, strain WHI5, stronger effect = lower value
[86] = locus YOR106W, strain vam3, stronger effect = lower value
[87] = locus YOR265W, strain rbl2, stronger effect = lower value
[88] = locus YOR270C, strain vph1, stronger effect = lower value
[89] = locus YOR290C, strain snf2, stronger effect = lower value
[90] = locus YPL051W, strain arl3, stronger effect = lower value
[91] = locus YPL078C, strain atp4, stronger effect = lower value
[92] = locus YPL106C, strain sse1, stronger effect = lower value
[93] = locus YPL240C, strain hsp82, stronger effect = lower value

Measured: normalized growth

O=S(=O)([O][Al])OC[C@H]1O[C@@](COS(=O)(=O)[O][Al])(O[C@H]2O[C@H](COS(=O)(=O)[O][Al])[C@@H](OS(=O)(=O)[O][Al])[C@H](OS(=O)(=O)[O][Al])[C@H]2OS(=O)(=O)[O][Al])[C@@H](OS(=O)(=O)[O][Al])[C@@H]1OS(=O)(=O)[O][Al]
inactive: [1] 0.977 | [2] 0.981 | [3] 0.986 | [4] 0.958 | [5] 0.984 | [6] 0.924 | [7] 0.98 | [8] 0.985

Nc1cc(C(Cl)=C(Cl)Cl)c(S(N)(=O)=O)cc1S(N)(=O)=O
inactive: [9] 0.98 | [10] 1 | [11] 1.02 | [12] 1.01 | [13] 0.992 | [14] 0.999 | [15] 1.02 | [16] 1.04 | [17] 1.01 | [18] 0.976 | [19] 0.978 | [20] 1.04 | [21] 1.01 | [22] 1.01 | [23] 1.01 | [24] 1.01 | [25] 1.02 | [26] 1.05 | [27] 0.998 | [28] 0.957 | locus YDR195W, strain ref2 0.998 | [29] 1.01 | [30] 1.01 | [31] 1.01 | [32] 0.978 | [33] 1.05 | [34] 1 | [35] 1 | [36] 1.02 | [37] 1 | [38] 1.01 | [39] 1.07 | [40] 1.02 | [41] 1.02 | [42] 1.04 | [43] 1 | [44] 1.04 | [45] 1.01 | [46] 1.03 | [47] 1.02 | [1] 0.977 | [2] 0.967 | [48] 1.02 | [49] 1.02 | [50] 0.997 | [3] 1.01 | [51] 1 | [52] 1.02 | [53] 0.999 | [54] 0.995 | [55] 1.06 | [4] 0.95 | [56] 1.02 | [57] 1.01 | [58] 0.992 | [59] 1.04 | [60] 1.02 | [61] 1.01 | [62] 1.02 | [5] 1 | [63] 0.981 | [64] 0.991 | [65] 1.06 | [66] 0.993 | [67] 1.04 | [68] 1.04 | [69] 1 | [70] 1.01 | [71] 1.03 | [72] 1.02 | [73] 0.972 | [74] 0.998 | [75] 1.03 | [76] 1.01 | [77] 0.991 | [6] 0.962 | [78] 0.994 | [79] 0.995 | [80] 1.01 | [81] 1 | [82] 1.02 | [83] 1 | [84] 1.02 | [85] 1.01 | [86] 1.04 | [7] 0.986 | [87] 1.01 | [88] 1.05 | [89] 0.964 | [90] 1.04 | [91] 1.06 | [92] 0.997 | [93] 1 | [8] 0.964

Cc1ncc([N+](=O)[O-])n1CC(C)O (stereo unspecified)
inactive: [9] 0.954 | [10] 0.956 | [11] 0.975 | [12] 0.974 | [13] 0.982 | [14] 0.995 | [15] 0.976 | [16] 0.992 | [17] 0.995 | [18] 0.968 | [19] 0.975 | [20] 0.924 | [21] 0.975 | [22] 0.986 | [23] 0.976 | [24] 0.978 | [25] 0.95 | [26] 0.966 | [27] 0.983 | [28] 0.972 | locus YDR195W, strain ref2 0.989 | [29] 0.982 | [30] 0.957 | [31] 0.982 | [32] 0.922 | [33] 0.977 | [34] 0.983 | [35] 0.964 | [36] 0.988 | [37] 0.983 | [38] 0.978 | [39] 0.994 | [40] 0.969 | [41] 0.981 | [42] 0.966 | [43] 0.985 | [44] 0.995 | [45] 0.981 | [46] 0.948 | [47] 0.987 | [1] 0.976 | [2] 0.979 | [48] 0.99 | [49] 0.961 | [50] 0.984 | [3] 0.991 | [51] 0.982 | [52] 0.966 | [53] 0.979 | [54] 0.966 | [55] 0.996 | [4] 0.883 | [56] 1 | [57] 0.984 | [58] 0.983 | [59] 0.988 | [60] 0.988 | [61] 0.982 | [62] 0.994 | [5] 1.01 | [63] 0.958 | [64] 0.974 | [65] 0.981 | [66] 0.96 | [67] 0.987 | [68] 0.959 | [69] 0.992 | [70] 0.998 | [71] 0.967 | [72] 0.971 | [73] 0.945 | [74] 0.965 | [75] 0.979 | [76] 0.972 | [77] 0.979 | [6] 0.891 | [78] 0.987 | [79] 0.946 | [80] 0.974 | [81] 0.978 | [82] 0.994 | [83] 0.985 | [84] 0.981 | [85] 0.997 | [86] 0.978 | [7] 0.991 | [87] 0.99 | [88] 0.97 | [89] 0.939 | [90] 1 | [91] 0.997 | [92] 0.931 | [93] 0.98 | [8] 0.965
